This note sets out measurements from ChEMBL document CHEMBL4513134, “CO-ADD screening of University of Queensland (Australia) compounds” (2021).

Entries with a potency or affinity are not part of this list.

In the first assay the test system is Candida albicans. To be noted: 32 ug/mL.
In the case of `Cn1c([N+](=O)[O-])cnc1C(=O)NCc1ccccn1.O=C(O)C(F)(F)F`, the Inhibition came out at 4.77%.
Turning to `Cn1c([N+](=O)[O-])cnc1C(=O)NCc1cccc(OC(F)(F)F)c1`, the Inhibition was 11.6%.
As for `Cn1c([N+](=O)[O-])cnc1C(=O)NC1CC1`, the Inhibition is 5.96%.
In the case of `Cn1c([N+](=O)[O-])cnc1C(=O)NCc1ccc(F)cc1`, the Inhibition turned out to be 7.55%.
Regarding `CN(C)C(=O)c1ncc([N+](=O)[O-])n1C`, the Inhibition amounted to 10.4%.
Still for that read-out and setting: the result for `Cn1c([N+](=O)[O-])cnc1C(=O)NCc1ccc(OC(F)(F)F)cc1` reads 21.3%; that for `Cc1ccc(CCNC(=O)c2ncc([N+](=O)[O-])n2C)cc1`, 12.1%.
On the same count and under the same terms, the result for `Cn1c([N+](=O)[O-])cnc1C(=O)N1CCOCC1` reads 14.1%; that for `Cn1c([N+](=O)[O-])cnc1C(=O)N1CCCC1`, 7.94%; that for `CC(NC(=O)c1ncc([N+](=O)[O-])n1C)c1ccc(F)cc1` (stereo not given), 6.03%.

In another assay the test system is Cryptococcus neoformans. The note with it: Concentration 32 ug.mL-1; ASSAY_TEST Inhibition of Fungal Growth; detection method Resazurin; Absorption (OD600-OD570); plate type 384well; NBS; CORNING #3640. On the technique in general: Alamar Blue is a resazurin reagent that responds to reducing activity.
As to `Cn1c([N+](=O)[O-])cnc1C(=O)NCc1ccccn1.O=C(O)C(F)(F)F`, the Inhibition is reported as -18.89%.
As for `Cn1c([N+](=O)[O-])cnc1C(=O)NCc1cccc(OC(F)(F)F)c1`, the Inhibition is listed as -18.54%.
Same read-out and setting: the result for `Cn1c([N+](=O)[O-])cnc1C(=O)NC1CC1` reads -21.85%.
On to `Cn1c([N+](=O)[O-])cnc1C(=O)NCc1ccc(F)cc1`, for which the Inhibition is -24.39%.
For the molecule `CN(C)C(=O)c1ncc([N+](=O)[O-])n1C`, the Inhibition is -8.01%.
With `Cn1c([N+](=O)[O-])cnc1C(=O)NCc1ccc(OC(F)(F)F)cc1`, the Inhibition worked out at 2.62%.
Still for that read-out and setting: the result for `Cc1ccc(CCNC(=O)c2ncc([N+](=O)[O-])n2C)cc1` reads -8.7%; that for `Cn1c([N+](=O)[O-])cnc1C(=O)N1CCOCC1`, -21.61%.
On the same count and under the same terms, the result for `Cn1c([N+](=O)[O-])cnc1C(=O)N1CCCC1` reads -19.05%; that for `CC(NC(=O)c1ncc([N+](=O)[O-])n1C)c1ccc(F)cc1` (stereo not given), -25.7%.

What is called Inhibition is the relative decrease from the control value, in per cent.
